High-throughput results from PubChem BioAssay.
In the library only some 2.6% were active in any assay of this set; here they are far more common.
PAD4 FP inh: human PAD4 inhibitors, primary screen, biochemical, fluorescence polarization, 1536-well format; recombinant PAD4, RCA probe fluorescence polarization; Protein-arginine deiminase type-4 (Homo sapiens), Q9UM07; 330,000 compounds, 0.41% hits; inhibition, % at 6.36 µM;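 active = percent inhibition above a cutoff equal to the mean of all tested compounds plus 3 SD, cut at about 15% in these data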;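 note: 0% = PAD4 with RCA probe and DMSO and 100% = probe without PAD4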
Fam108B inh: mouse Fam108B serine hydrolase inhibitors, primary screen, counter-screen for RBBP9 inhibitor project, biochemical, fluorescence polarization | recombinant Fam108B, FP-Rh probe fluorescence polarization | inhibition, % at 9.51 µM | 300,000 compounds, 0.33% hits | AID 1947, 2009;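 active = inhibition above the screen mean inhibition plus 3 SD, computed separately per campaign, cut at about 18% in these data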;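 note: inhibitors lower polarization as less probe binds the enzyme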
SIAE inh: human SIAE inhibitors, primary screen, biochemical, fluorescence polarization, FP-Rh probe, 1536-well HTS; Sialate O-acetylesterase (Homo sapiens), Q9HAT2; SIAE FP-Rh probe binding; inhibition, % at 9.66 µM; 370,000 compounds, 0.69% hits;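 active = inhibition above a cutoff: mean of compounds within the control limits plus 3 SD of those, cut at about 17% in these data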;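 note: 0% = plate median of compound wells and 100% = probe without SIAE protein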
PRMT1 inh: PRMT1 methyltransferase inhibitors, primary screen, biochemical, fluorescence polarization. Protein arginine N-methyltransferase 1 (Homo sapiens), Q99873. recombinant PRMT1, activity-based probe fluorescence polarization. inhibition, % at 2.79 µM. 370,000 compounds, 1.3% hits;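 active = inhibition above about 21% made by adding two undisclosed values, limit read from the data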
Target sequence (Q99873 whole entry, looked up): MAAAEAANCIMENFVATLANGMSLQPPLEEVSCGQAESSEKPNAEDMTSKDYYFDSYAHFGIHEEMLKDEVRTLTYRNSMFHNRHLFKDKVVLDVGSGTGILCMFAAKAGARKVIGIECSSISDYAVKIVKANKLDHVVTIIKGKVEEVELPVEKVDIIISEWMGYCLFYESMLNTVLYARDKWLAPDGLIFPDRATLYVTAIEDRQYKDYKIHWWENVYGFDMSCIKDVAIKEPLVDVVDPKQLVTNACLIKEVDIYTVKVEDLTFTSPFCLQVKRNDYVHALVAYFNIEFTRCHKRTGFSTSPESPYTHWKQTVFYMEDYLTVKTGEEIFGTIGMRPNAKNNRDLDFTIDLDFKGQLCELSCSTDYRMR
TCR CD3 inh: inhibitors of human TCR-CD3 interaction, primary screen, biochemical, fluorescence, TAMRA-labeled TCR probe; 360,000 compounds, 0.37% hits; T-cell receptor (TCR); AID 651800, 2012; inhibition, % at 9.4 µM;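 note: recombinant mutant TCR 2C K166C tagged with TAMRA read by polarization; 0% = receptor in buffer alone and 100% = receptor with positive control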
PME-1 primary: PME-1 inhibitors via competitive probe labeling, primary screen, biochemical, fluorescence polarization, FP-Rh probe, HTS. recombinant PME-1. inhibition, % at 5.9 µM. 320,000 compounds, 0.53% hits;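 active = inhibition above the campaign mean of all compounds plus 3 SD, cut at about 26% in these data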;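 note: competitive labeling of PME-1 active site by serine hydrolase directed probe; 0% = PME-1 with DMSO and 100% = wells lacking PME-1 enzyme; inhibitors block probe labeling so polarization falls and inhibition rises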
Fam108b inh conf: mouse Fam108b serine hydrolase inhibitors, confirmation, counter-screen for RBBP9 inhibitor project, biochemical, fluorescence polarization, triplicate | shares compounds with Fam108B inh | recombinant Fam108b, FP-Rh probe fluorescence polarization | inhibition, % at 9.51 µM | 930 compounds, 44% hits | AID 1978, 2009;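 active = inhibition above a limit from the primary screen, the mean over all compounds plus 3 SD, cut at about 19% in these data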;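 note: 0% = median of active Fam108b wells and 100% = catalytically dead S170A mutant; inhibitors free the probe so polarization falls as inhibition rises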
Fam108b ABPP HTS: inhibition of mouse Fam108b by HTS hits, late-stage follow-up, biochemical, gel-based ABPP, soluble recombinant form; shares compounds with Fam108B inh; fluorophosphonate probe; inhibition, % at 20 µM; 260 compounds, 44% hits; AID 588649, 2011; in the data active = inhibition above about 40%
PAD4 FP conf: human PAD4 inhibitors, confirmation, biochemical, fluorescence polarization; shares compounds with PAD4 FP inh; recombinant PAD4, RCA probe fluorescence polarization; inhibition, % at 6.36 µM; 1,200 compounds, 28% hits; AID 488796, 2010;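 active = mean inhibition across replicates above the hit cutoff set by the earlier primary screen, cut at about 15% in these data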;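 note: inhibitors block active-site labeling by the probe so polarization falls; 0% = PAD4 with probe and DMSO and 100% = probe without PAD4 enzyme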
BSA probe FL: compounds interfering with TAMRA-BSA probe, counter-screen for TCR-CD3 interaction inhibitor project, biochemical, fluorescence, TAMRA-labeled BSA; inhibition, % at 9.4 µM; shares compounds with TCR CD3 inh; 1,200 compounds, 10% hits; TAMRA-labeled BSA probe fluorescence counterscreen; in the data active = inhibition above about 23%;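 note: 0% = buffer low control and 100% = reference high control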
TCR-CD3 inh conf: TCR-CD3 interaction inhibitors, retest, confirmation, biochemical, fluorescence, TAMRA-labeled TCR probe | inhibition, % at 9.4 µM | shares compounds with TCR CD3 inh | 1,200 compounds, 48% hits | TAMRA-labeled TCR probe fluorescence binding assay
SIAE inh conf: human SIAE inhibitors, retest, confirmation, biochemical, fluorescence polarization, FP-Rh probe, triplicate | shares compounds with SIAE inh | SIAE FP-Rh activity-based probe | inhibition, % at 9.66 µM | 2,300 compounds, 13% hits | AID 1117263, 2014;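 active = mean inhibition of the replicates above the hit cutoff set in the primary screen, cut at about 17% in these data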;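 note: 0% = SIAE with DMSO and probe and 100% = probe without SIAE; inhibitors lower polarization as more probe stays unbound to SIAE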
* marks the source's active call; other numbers are inactive results; · = not tested or not shown; + = active, no number. Cut-off read from the data, not from the text of the source, unless noted: active = inhibition above about 19%; inactive = the rest.

SMILES	PAD4 FP inh	Fam108B inh	SIAE inh	PRMT1 inh	TCR CD3 inh	PME-1 primary	Fam108b inh conf	SIAE inh conf	others
O=[N+]([O-])c1cccc(C(=Nc2ccccc2)NO)c1	-2	-1	6	2	2	-6	·	·
CCN(CC)c1ccc(/C=N/NC(=O)c2c[nH]c3ccccc23)cc1	-5	23*	24*	2	2	20	-3	17
Cn1c(=O)c(NCCc2ccccc2)c2c3c(cccc31)C(=O)c1ccccc1-2	151*	156*	170*	+	+	191*	178*	160*	Fam108b ABPP HTS=0;BSA probe FL=+;TCR-CD3 inh conf=+
Nc1cc(Cl)nc(N/N=C/c2c(O)ccc3ccccc23)n1	-2	28*	19*	2	-2	32*	2	10
C/C(=C\C(=O)c1ccc(Br)cc1)NNC(=O)c1ccccc1	0	-1	10	-2	19	-6	·	·
Cc1ccc(NS(=O)(=O)c2ccc(N3CCN(c4ccc(O)cc4)CC3)c([N+](=O)[O-])c2)c(C)c1	-1	21*	18*	16	0	23	9	3
COc1cc(/C=N/Nc2nc(-c3ccc(S(=O)(=O)N(C)C)cc3)cs2)ccc1O	-5	21*	17*	0	-10	28*	9	8
O=C(Nc1cccc(-c2csc(Nc3ccccc3)n2)c1)c1cc([N+](=O)[O-])cc(C(F)(F)F)c1	1	37*	32*	0	6	31*	21*	12
Cn1c(=O)cc2c3c(c(N4CCCCC4)ccc31)C(=O)c1ccccc1-2	70*	24*	53*	18	58*	40*	19*	24*	PAD4 FP conf=37*;BSA probe FL=93*;TCR-CD3 inh conf=55*
COc1cc(C=NNC(=O)CN2CCN(Cc3ccc(C)cc3)CC2)cc(OC)c1O	·	·	5	-3	·	·	·	·
Cc1ccc(N(Cc2cc3ccc(C)cc3[nH]c2=O)C(=O)c2ccco2)cc1	1	-1	-7	1	4	-2	·	·
C#CCn1cc(/C=N/Nc2nc3ccccc3[nH]2)c2ccccc21	3	30*	55*	-3	-5	25	21*	61*
COC(=O)[C@]12C[C@H](CC(=O)NCC3CCCCC3)C(=O)N(Cc3ccco3)C1=C[C@H](C(C)(C)C)O[C@@H]2C	·	·	1	1	·	·	·	·
CCNc1ccccc1CP(=O)(c1ccccc1)c1ccccc1O (stereo not given)	11	25*	35*	75*	51*	70*	10	12	BSA probe FL=4;TCR-CD3 inh conf=5
CCOC(=O)C1=C(CC)Nc2ccccc2N=C1NC(=O)c1cc(C)on1	2	·	0	-2	6	1	·	·
O=c1ccc2c(-c3ccccc3)c3ccc(O)cc3oc-2c1	29*	26*	36*	90*	-40	5	42*	36*	Fam108b ABPP HTS=25;PAD4 FP conf=63*
COC(=O)[C@]12C[C@H](CC(=O)NCc3cccc(C(F)(F)F)c3)C(=O)N(Cc3ccc(Cl)cc3Cl)C1=C[C@H](C(C)(C)C)O[C@@H]2C	·	·	-1	-1	·	·	·	·
CCOC(=O)N1CCN(Cc2c(F)cccc2F)CC1	0	-1	4	4	6	-4	·	·
COc1ccc(C=NNC(=O)c2ccncc2)cc1	·	·	2	1	·	·	·	·
COc1ccc(-c2noc(C3CCCN(C(=O)Nc4ccc5c(c4)OCO5)C3)n2)cc1 (stereo not given)	·	·	2	-1	·	·	·	·
O=C(N/N=C/c1cc(Cl)c(O)c(Cl)c1)c1cc2c(ccc3ccccc32)o1	-2	37*	55*	4	12	57*	52*	41*
CN(CCO)c1cccc2c1S(=O)(=O)N(Cc1cn(Cc3ccc(F)cc3)nn1)Cc1ccccc1O2	·	·	9	0	·	·	·	·
Cc1ccc(NC(=O)CSc2nc(C)cc(=O)[nH]2)c(C)c1	·	·	-2	-1	·	·	·	·
Cc1cccc(NC(=O)Nc2ccccc2C(=O)N2CCCC2)c1	·	·	0	-1	·	·	·	·
Nc1c(C(=O)N2CCN(CCc3ccccc3)CC2)cnn1-c1ccccc1	·	·	3	1	·	·	·	·
SMILES	PAD4 FP inh	Fam108B inh	SIAE inh	PRMT1 inh	TCR CD3 inh	PME-1 primary	Fam108b inh conf	SIAE inh conf	others
CCN(CC)c1ccc(NC(=O)c2cc3c(OC)cccc3[nH]2)cc1	-2	21*	25*	4	-2	20	3	12
COc1ccc(C(=O)OCCN(C)C2CN(Cc3cn(Cc4ccccc4Cl)nn3)S(=O)(=O)C2)cc1OC (stereo not given)	·	·	2	2	·	·	·	·
CCn1c(CSc2n[nH]c(N)n2)nc2cc(C(=O)O)ccc21	51*	30*	36*	2	94*	31*	41*	31*	Fam108b ABPP HTS=0;PAD4 FP conf=58*;BSA probe FL=137*;TCR-CD3 inh conf=97*
Cc1ccc(Cl)cc1NC1=C/C(=N\S(=O)(=O)c2cccs2)c2ccccc2C1=O	52*	24*	7	0	-2	24	20*	·	PAD4 FP conf=54*
CN(C)CC(=O)N[C@@H]1C[C@@H]2O[C@@H](CO)CC[C@@H]2O[C@@H]1CCc1ccc(C2=CCCCC2)cc1	·	·	-1	1	·	·	·	·
COCc1cccc(-c2cc(C(=O)OC)c3n(c2=O)CCC3)c1	·	·	2	1	·	·	·	·
C=CCNC(=O)CN(C(=O)c1ccncn1)c1cccc(Br)c1	·	·	-5	-2	·	·	·	·
